Read-out in assay [1]: Tissue Factor, F3 (gene 2152)
The experiment in a line: BSK_CASM3C_TissueFactor: BioMAP Diversity Plus: CASM3C Assay for Tissue Factor Biomarker Activity (AID 2283052).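 Note: cell surface tissue factor protein level read by ELISA.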 To be noted: primary human coronary artery smooth muscle cells; actives raise or lower the signal.

Read-out in assay [2]: Interferon-gamma inducible Protein 10 (IP10), CXCL10 (gene 3627)
The experiment in a line: BSK_hDFCGF_IP10: BioMAP Diversity Plus: hDFCGF Assay for Interferon-gamma inducible Protein 10 (IP10) Biomarker Activity (AID 2283053). To be noted: primary human foreskin fibroblasts; actives raise or lower the signal. In outline:
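Human foreskin fibroblast primary cells (hDFCGF system) were dosed with chemical and assayed at 24 h; IP-10 measured by ELISA. Activity fitted bidirectionally relative to DMSO negative control as baseline.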

Read-out in assay [3]: Urokinase-type plasminogen activator receptor (uPAR), PLAUR (gene 5329)
The assay can be described thus: BSK_CASM3C_uPAR: BioMAP Diversity Plus: CASM3C Assay for Urokinase-type plasminogen activator receptor (uPAR) Biomarker Activity (AID 2283054).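 Note: cell-surface uPAR protein level quantified by ELISA.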 The note with it: primary human coronary artery smooth muscle cells; actives raise or lower the signal.

Read-out in assay [4]: Vascular cell adhesion molecule 1 (VCAM1), VCAM1 (gene 7412)
The assay can be described thus: BSK_CASM3C_VCAM1: BioMAP Diversity Plus: CASM3C Assay for Vascular cell adhesion molecule 1 (VCAM1) Biomarker Activity (AID 2283055).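 Note: VCAM-1 protein level quantified by ELISA on the cells.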 The note with it: primary human coronary artery smooth muscle cells; actives raise or lower the signal.

Read-out in assay [5]: Collagen III, COL3A1 (gene 1281)
The experiment in a line: BSK_hDFCGF_CollagenIII: BioMAP Diversity Plus: hDFCGF Assay for Collagen III Biomarker Activity (AID 2283056). To be noted: primary human foreskin fibroblasts; actives raise or lower the signal. In outline: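 Human foreskin primary fibroblasts were exposed to test chemicals for 24 h, after which collagen III was quantified by ELISA. Activity was fitted bidirectionally against DMSO as negative control and baseline.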

Read-out in assay [6]: Epidermal growth factor receptor (EGFR), EGFR (gene 1956)
The assay can be described thus: BSK_hDFCGF_EGFR: BioMAP Diversity Plus: hDFCGF Assay for Epidermal growth factor receptor (EGFR) Biomarker Activity (AID 2283057). To be noted: primary human foreskin fibroblasts; actives raise or lower the signal. A digest of the protocol:
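Primary human foreskin fibroblasts were exposed to compound for 24 h, after which cell-surface EGFR was quantified by ELISA. Activity was fitted bidirectionally against the DMSO negative control as baseline.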

Read-out in assay [7]: Interleukin-8 (IL8), CXCL8 (gene 3576)
The experiment in a line: BSK_hDFCGF_IL8: BioMAP Diversity Plus: hDFCGF Assay for Interleukin-8 (IL8) Biomarker Activity (AID 2283058). The note with it: primary human foreskin fibroblasts; actives raise or lower the signal. In outline:
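hDFCGF human dermal fibroblasts; 24 h chemical exposure; IL-8 by ELISA; bidirectional curve fit vs DMSO baseline; gain or loss of signal scored.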

Assay [8] in a line: BSK_hDFCGF_Proliferation: Cell Proliferation Assessment in the BioMAP Diversity Plus: hDFCGF Assay (AID 2283059).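 Note: curves fitted for both rise and fall of signal versus DMSO baseline.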 To be noted: primary human foreskin fibroblasts. A digest of the protocol:
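Sub-confluent human foreskin fibroblast cultures receive test chemical […]. Relative cell number is quantified by sulforhodamine B staining (0.1%, after 10% TCA fixation) at 560 nm, with bidirectional fitting referenced to DMSO.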

Read-out in assay [9]: Macrophage colony-stimulating factor (MCSF), CSF1 (gene 1435)
The experiment in a line: BSK_hDFCGF_MCSF: BioMAP Diversity Plus: hDFCGF Assay for Macrophage colony-stimulating factor (MCSF) Biomarker Activity (AID 2283060). The note with it: primary human foreskin fibroblasts; actives raise or lower the signal. A digest of the protocol:
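Human foreskin primary fibroblasts were treated with test chemical for 24 h, and M-CSF was then measured by ELISA. Data were fitted bidirectionally against DMSO as the negative control and activity baseline.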

Assay [10] in a line: BSK_hDFCGF_SRB: Viability Assessment in the BioMAP Diversity Plus: hDFCGF Assay (AID 2283061).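 Note: cells exposed to compound for 24 h before the read.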 To be noted: primary human foreskin fibroblasts. In outline: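 Human foreskin primary fibroblasts were treated with compound and assessed 24 h after dosing. Total protein was measured by sulforhodamine B staining (0.1% SRB after 10% TCA fixation, 560 nm read) as a cytotoxicity marker, with bidirectional fitting against DMSO baseline.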

Read-out in assay [11]: TIMP metallopeptidase inhibitor 1 (TIMP1), TIMP1 (gene 7076)
The experiment in a line: BSK_hDFCGF_TIMP1: BioMAP Diversity Plus: hDFCGF Assay for TIMP metallopeptidase inhibitor 1 (TIMP1) Biomarker Activity (AID 2283062). The note with it: primary human foreskin fibroblasts; actives raise or lower the signal. In outline:
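Primary human foreskin fibroblasts in the hDFCGF system were dosed with compound for 24 h, then TIMP-1 was measured by ELISA. Activity was fitted bidirectionally relative to DMSO control; parallel SRB staining assessed cytotoxicity.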

Read-out in assay [12]: Monokine induced gamma interferon (MIG), CXCL9 (gene 4283)
The experiment in a line: BSK_hDFCGF_MIG: BioMAP Diversity Plus: hDFCGF Assay for Monokine induced gamma interferon (MIG) Biomarker Activity (AID 2283063). The note with it: primary human foreskin fibroblasts; actives raise or lower the signal. A digest of the protocol: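 ELISA read-out of MIG from primary human dermal fibroblasts 24 h post-dosing. Gain or loss of signal fitted bidirectionally, DMSO as baseline.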

Read-out in assay [13]: Matrix Metallopeptidase 1 (MMP1), MMP1 (gene 4312)
The assay can be described thus: BSK_hDFCGF_MMP1: BioMAP Diversity Plus: hDFCGF Assay for Matrix Metallopeptidase 1 (MMP1) Biomarker Activity (AID 2283064). The note with it: primary human foreskin fibroblasts; actives raise or lower the signal. A digest of the protocol:
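hDFCGF primary fibroblasts (human foreskin); chemical added; 24 h; MMP1 by ELISA; bidirectional fit vs DMSO.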

Read-out in assay [14]: Vascular cell adhesion molecule 1 (VCAM1), VCAM1 (gene 7412)
The assay can be described thus: BSK_hDFCGF_VCAM1: BioMAP Diversity Plus: hDFCGF Assay for Vascular cell adhesion molecule 1 (VCAM1) Biomarker Activity (AID 2283065).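 For AC50: VCAM-1 protein level quantified by ELISA after 24 h chemical exposure.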 The note with it: primary human foreskin fibroblasts; actives raise or lower the signal. In outline: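 Primary human foreskin fibroblasts (hDFCGF system) were dosed with chemical and VCAM-1 was measured by ELISA 24 h later. Bidirectional curve fitting used DMSO as negative control and activity baseline.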

Read-out in assay [15]: Plasminogen activator inhibitor-1 (PAI1), SERPINE1 (gene 5054)
The experiment in a line: BSK_hDFCGF_PAI1: BioMAP Diversity Plus: hDFCGF Assay for Plasminogen activator inhibitor-1 (PAI1) Biomarker Activity (AID 2283066). To be noted: primary human foreskin fibroblasts; actives raise or lower the signal. In outline:
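Human foreskin fibroblasts in the hDFCGF system were dosed with compound for 24 h; PAI-1 was quantified by ELISA. Bidirectional curve fitting used DMSO as negative control and baseline.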

Read-out in assay [16]: Intercellular Adhesion Molecule 1 (ICAM1), ICAM1 (gene 3383)
The experiment in a line: BSK_KF3CT_ICAM1: BioMAP Diversity Plus: KF3CT Assay for Intercellular Adhesion Molecule 1 (ICAM1) Biomarker Activity (AID 2283067). The note with it: primary human keratinocytes with fibroblasts; actives raise or lower the signal. In outline: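 Human keratinocyte plus foreskin fibroblast primary co-culture was exposed to chemical for 24 h. ICAM-1 was then quantified by ELISA, and the data were fit bidirectionally against DMSO as the negative control and baseline.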

Read-out in assay [17]: Interferon-gamma inducible Protein 10 (IP10), CXCL10 (gene 3627)
The experiment in a line: BSK_KF3CT_IP10: BioMAP Diversity Plus: KF3CT Assay for Interferon-gamma inducible Protein 10 (IP10) Biomarker Activity (AID 2283068). The note with it: primary human keratinocytes with fibroblasts; actives raise or lower the signal. In outline: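 ELISA read-out of IP-10 after 24 h chemical dosing of human skin primary co-culture (keratinocytes, foreskin fibroblasts). Gain or loss of signal relative to DMSO, bidirectional curve fit.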

Assay [18] can be described thus: BSK_KF3CT_SRB: Viability Assessment in the BioMAP Diversity Plus: KF3CT Assay (AID 2283069).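 Note: fitted for both signal gain and loss against DMSO baseline.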 The note with it: primary human keratinocytes with fibroblasts. In outline:
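Keratinocytes co-cultured with foreskin fibroblasts (human primary); chemical added, 24 h; fix 10% TCA, stain 0.1% SRB, A560. Bidirectional fit vs DMSO.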

Read-out in assay [19]: Interleukin-1 alpha (IL1a), IL1A (gene 3552)
The assay can be described thus: BSK_KF3CT_IL1a: BioMAP Diversity Plus: KF3CT Assay for Interleukin-1 alpha (IL1a) Biomarker Activity (AID 2283070). To be noted: primary human keratinocytes with fibroblasts; actives raise or lower the signal. A digest of the protocol:
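Chemicals were dosed onto co-cultured human keratinocytes and foreskin fibroblasts, IL-1a was quantified by ELISA at 24 h, and activity was fitted in both directions relative to DMSO controls.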

Structures are written as SMILES. Active and inactive are the calls of the source. Rule for the calls: active = hit-call score of the fitted dose curve at least 0.9, where 1 is the maximum; inactive = score below 0.9.

Consider `O=C(N[C@@H](Cc1ccccc1)[C@@H](O)C(=O)N1C[C@@H](O)[C@@H](O)C1)c1cc2cc(Cl)ccc2[nH]1`, for which the result in assay [1], in assay [2], in [3], in assay [4], in assay [5] and in assay [6] was inactive. The outcome in assay [7], in [8], in assay [9], in assay [10], in assay [11] and in assay [12] was inactive. Moreover, the outcome in assay [13], in assay [14], in [15], in [16], in assay [17] and in [18] was inactive. For the same compound, in assay [19], the outcome was inactive.
As to `COc1cc(-c2nc(NC(=O)c3cc4cc(C)cc(C)c4n3CC(=O)O)sc2CCC2CCCCC2)c(OC)cc1Cl`, the outcome in assay [1] and in assay [6] was inactive. Besides, the AC50 (as a rule, the concentration giving half of the maximal activity seen) in assay [2] was 0.46 µM (active); in assay [3], 6.56 µM (active); in assay [4] it was 10.2 µM (active); in assay [5], 0.203 µM (active); in assay [7], 2.36 µM (active); in assay [8], 0.128 µM (active). Also, the AC50 in assay [9] was 0.42 µM (active); in assay [10], 0.771 µM (active); in assay [11], 0.48 µM (active); in assay [12] it was 1.62 µM (active); in assay [13] it was 0.471 µM (active); in assay [14], 0.317 µM (active). Also, the AC50 is 0.442 µM (active) in [15]; 3.23 µM (active) in [16]; 1.55 µM (active) in assay [17]; 1.64 µM (active) in assay [18]; 4.26 µM (active) in assay [19].
`OC[C@@H](O)[C@@H](O)[C@H](O)[C@H](O)CO`: the outcome in [1], in assay [2], in assay [3], in assay [4], in assay [5] and in assay [6] was inactive. Moreover, the outcome in assay [7], in assay [8], in assay [9], in assay [10], in [11] and in assay [12] was inactive. Besides, the outcome in assay [13], in assay [14], in assay [15], in [16], in assay [17] and in assay [18] was inactive. Further, the result in assay [19] was inactive.
As for `Cc1cccc(Nc2cc(Cl)nc(SCC(=O)O)n2)c1C`, the result in assay [1], in [2], in [3], in assay [4], in assay [5] and in assay [6] was inactive. In addition, the result in assay [7], in [9], in assay [10], in assay [11], in [12] and in assay [13] was inactive. Also, the result in assay [14], in assay [15], in assay [16], in assay [17], in assay [18] and in [19] was inactive.
With `CCOC(=O)C(C)(C)Oc1ccc(Cl)cc1`, the result in assay [1], in [2], in assay [3], in assay [4], in assay [5] and in assay [6] was inactive. Moreover, the outcome in assay [7], in assay [9], in assay [10], in assay [11], in assay [12] and in assay [13] was inactive. Also, the outcome in assay [14], in [15], in assay [16], in assay [17], in assay [18] and in assay [19] was inactive.
In the case of `CCCCCCCCCCCCCCCCCC(=O)O`, the result in [1], in assay [2], in assay [3], in assay [4], in assay [5] and in assay [6] was inactive. Also, the result in assay [7], in [9], in assay [10], in [11], in assay [12] and in assay [13] was inactive. Also, the result in assay [14], in assay [15], in [16], in assay [17], in assay [18] and in [19] was inactive.
For `CCOc1ccc2c(c1)C(C)=CC(C)(C)N2`, the outcome in assay [1], in assay [3], in assay [4], in assay [6], in assay [7] and in assay [10] was inactive. Moreover, the outcome in [11], in assay [13], in assay [15], in assay [16], in [17] and in assay [18] was inactive. For the same compound, in assay [19], the result was inactive. The AC50 in [2] is 20 µM (active); in assay [5] it was 15.1 µM (active); in assay [8], 24.3 µM (active); in assay [9] it was 6.14 µM (active); in assay [12], 16.4 µM (active); in assay [14], 3.97 µM (active).
In the case of `COCCOCCOC`, the outcome in assay [1], in assay [2], in [3], in assay [4], in [6] and in [7] was inactive. The outcome in assay [9], in [10], in assay [11], in [12], in [13] and in assay [14] was inactive. In addition, the result in assay [15], in assay [16], in [17], in assay [18] and in assay [19] was inactive. For the same compound, in [5], the AC50 was 0.148 µM (active).

Source of the values: PubChem BioAssay (EPA / NIEHS).
